Pf growth 48h – inhibits P. falciparum growth in the first generation, 48 h; P. falciparum luciferase growth in erythrocytes, 48 h; Potency, µM (top dose mostly 28.7 µM), inactives show top-dose activity change, negative = inhibition, usual class: inhibitors; 310,000 compounds, 5.9% hits; AID 504832; further: potency means the concentration at half of the fitted maximal effect; on the % scale 0 is the no-effect control and ±100 the full control effect
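Here the parasites carry a stable luciferase gene and grow inside erythrocytes in Albumax-based RPMI medium with compound for one erythrocytic cycle. Activity is scored as loss of luminescent signal.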
HCMV antiviral – inhibitors of human cytomegalovirus; 410,000 compounds, 4.5% hits; HFF cells, HCMV-luciferase reporter, 72 h; stronger effect = lower value; activity change, negative = inhibition, % at 57.5 µM; AID 1259415; in the data active means activity change below about -60%; inconclusive means no clear call, values can overlap the other calls; inactive means above about -39%; further: on the % scale 0 is the no-effect control and ±100 the full control effect
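Steps: HFFs plated, 16 h 37C; compounds added; HCMV-luciferase added to MOI 1 PFU/cell; 72 h 37C; OneGlo reagent, 5 min room temperature; luminescence read, normalized to controls.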
Cycloheximide cs – counter-screen for Shiga toxin inhibitors: cycloheximide protein synthesis inhibition | AID 2314 | 300,000 compounds, 12% hits | cell reporter, cycloheximide protein synthesis inhibition counterscreen | max response, %; in the data active means max response mostly above about 13%, no sharp cut-off; inactive means mostly below about 14%; further: read at 38.3 µM for the half of the compounds with a filed dose; 0% is about no effect
Shiga inhibitor – Shiga toxin inhibition. Vero cells, Shiga toxin protein synthesis inhibition reporter. inhibition, % at 38.7 µM. 290,000 compounds, 9.2% hits. AID 2315; in the data active means inhibition mostly above about 28%, no sharp cut-off; inactive means mostly below about 43%; further: 0% is about no effect
HCV inhibitor – HCV inhibition; Huh7.5.1 HCVcc-Cre infection, luciferase reporter, 44 h; Potency, µM (top dose mostly 41.8 µM), inactives show top-dose activity change, negative = inhibition, most hits filed as inhibitors; 340,000 compounds, 3.4% hits; AID 651820; further: potency means the concentration at half of the fitted maximal effect; on the % scale 0 is the no-effect control and ±100 the full control effect
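Reporter virus HCVcc-Cre (~0.5 moi) infects cells exposed to compound; seeding density 1,000 cells/well with 4 h settling beforehand. Luminescence, 15 sec read, taken 44 h post-infection following a 15 min RT substrate incubation.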
Pf growth 96h – P. falciparum growth inhibition at 96 hours | 320,000 compounds, 6.9% hits | Potency, µM (titrated, usually from 28.7 µM), for the others: at the top dose activity change, negative = inhibition, actives largely listed as inhibitors | P. falciparum luciferase reporter growth, 96 h; further: potency means the concentration at half of the fitted maximal effect; on the % scale 0 is the no-effect control and ±100 the full control effect
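Erythrocytes infected with luciferase-expressing P. falciparum were dispensed at 2% hematocrit and 0.05% parasitemia (final), then incubated with compounds 96 hours at 37 C in 5% CO2. Luminescence after detection reagent addition reported growth.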
* marks the source's active call; other numbers are inactive results; u = inconclusive; x = no result shown; [ ] = another dose, or the depositor's remark. A selection: hits, their analogues and other compounds. The true share with any hit is near 21%. Unless noted, the call rests on the fitted dose curve; in most records, active means well fitted inhibition curve with a large enough effect; inconclusive means small, poorly fitted or top-dose-only effect, or another doubt; inactive means no such curve, though single readings can be large or run the other way.

SMILES	Pf growth 48h	HCMV antiviral	Cycloheximide cs	Shiga inhibitor	HCV inhibitor	Pf growth 96h
O=C(N/N=C\c1c(O)ccc2ccccc12)c1ccc(O)cc1	u	-98*	2	12	u	65%
CCCCSC1=C(C#N)C(c2ccccc2C)CC(=O)N1 (stereo not given)	x	u	-5	-14	-5%	u
O=C(COC(=O)COc1ccccc1)NCc1ccc2c(c1)OCO2	x	4	x	x	-3%	x
N#Cc1nc(Cc2cccc3ccccc23)oc1NCc1ccco1	u	-1	-4	-10	-18%	u
CCn1c(-c2ccc(F)cc2)cnc1SCC(=O)N1CCc2ccccc21	52%	x	34*	97*	7%	-10%
O=C(NN=C1CCCCCC1)c1ccncc1	21%	4	16	3	2%	u
COc1ccc(N2C(=O)C(CC(=O)Nc3ccccc3)N(Cc3ccccn3)C2=S)cc1 (stereo not given)	u	33	-8	-9	-3%	-13%
O=S(=O)(c1ccccc1Cl)N1CCC(Cc2ccccc2)CC1	-13%	22	7	5	-12%	u
O=C(O)c1ccc(-c2ccc(/C=C3\NC(=O)N(Cc4ccc(Cl)cc4)C3=O)o2)cc1Cl	15µM*	40	11	-6	-11%	-4%
COc1ccccc1CNC(=O)CCC(=O)N1CC2CCCN2c2ccccc21 (stereo not given)	x	-22	x	x	x	x
O=C(O)[C@@H](O)[C@@H](O)[C@H](O)C(=O)CO	-1%	x	x	x	x	12%
CCOc1ccc(NC(=O)Cn2c(=O)n(CCc3ccccc3)c(=O)c3c4c(sc32)CCCC4)cc1	x	-11	x	x	x	x
O=C1CC(Sc2nnc(-c3ccccc3)o2)C(=O)N1c1ccccc1 (stereo not given)	60%	63	22*	49*	u	x
CSc1cccc(Nc2cc(C(=O)NCCc3ccc(Cl)cc3)c3ccccc3n2)c1	x	-102*	x	x	x	x
CN(C)c1ccc(/C=C(\NC(=O)c2ccccc2)C(=O)NCCN2CCOCC2)cc1	10%	9	-5	-7	5%	9.3µM*
COC(=O)c1ccc(CNC(=O)c2ccc(OCC(=O)N3CCOCC3)c(OC)c2)cc1	23%	-29	x	x	7%	43%
CCOC(=O)c1ccc(NC(=S)N(CCCN2CCN(C)CC2)Cc2cccs2)cc1	u	8	-2	-6	u	45%
O=C1c2ccccc2NC2(CCCCC2)N1N=C1CCCCC1	1%	2	60*	44*	14%	u
C=CCOc1ccc(/C=C/C(=O)OCC(=O)Nc2c(C)n(C)n(-c3ccccc3)c2=O)cc1	3%	-7	x	x	13%	26%
Cc1nc(Nc2cccc(F)c2)c2oc3ccccc3c2n1	0%[0.00184 µM]	68	28*	97*	u	-5%
CCCn1c(N)c(C(=O)CSc2nnc(C3CC3)n2-c2ccccc2)c(=O)[nH]c1=O	u	-28	x	x	u	10µM*
CCOC(=O)C(=CNc1ccc(-c2ccco2)c(Cl)c1)C(=O)OCC	u	u	-3	-8	u	u
CC(C)n1nnnc1SCC(=O)N1CCN(Cc2ccc3c(c2)OCCO3)CC1	12µM*	u	x	x	-13%	10µM*
CCCCC(=O)NNC(=S)NC(=O)c1ccc([N+](=O)[O-])cc1	-22%	-10	-1	-17	-3%	u
Nc1c2c3c(sc2nc(=O)n1N)CCCC3	8%	1	-3	-6	3%	6.6µM*
Cc1ccc(C(=O)Nc2cccnc2)cc1S(=O)(=O)N1CCCC1	u	7	20*	31	x	u
CC(C)(C)CC(C)(C)NC(=O)C(=O)c1cccnc1	x	12	x	x	x	x
O=C(NC(=S)NCC1CCCO1)c1ccc(Cl)cc1 (stereo not given)	67%	23	29*	41*	-6%	15%
O=C(Nc1ncccc1O)c1c(O)c2ccccc2[nH]c1=O	7%	-77*	-3	7	0%	0%
CN1CCN(c2ccc(NC(=O)c3ccc(-c4ccc(Cl)cc4)o3)cc2)CC1	2.9µM*	18	8	39	u	u

Screens (PubChem BioAssay)
